Results on 38 molecules are retold here after PubChem BioAssay (NCI).

This is part of a sample that, as a whole, favours compounds with a hit. Of some 79,000 tested, about 15% had one in any assay. Unmarked numbers belong to inactive results. Calls of active or inactive are those of the source. Cut-off read from the data, not from the text of the source: active = growth inhibition above about 70%; inactive = the rest.

Assay [1] in a line: NCI Yeast Anticancer Drug Screen. Data for the rad50 strain (AID 155).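 Note: 0% = growth of vehicle-only cultures of the same strain.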 Particulars: S. cerevisiae rad50 strain growth inhibition; at 50.0 µM; active compounds read high. Put shortly:
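Readout: growth inhibition relative to vehicle-treated cultures. Compound exposure was carried out in a genetically defined yeast strain deficient in DNA damage repair.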

Assay [2] can be described thus: NCI Yeast Anticancer Drug Screen. Data for the mec2-1 strain (AID 157). The note with it: S. cerevisiae mec2-1 strain, at 50.0 µM, active compounds read high. In short, it runs like this: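 Yeast mec2-1 mutant treated with compound. Readout: growth inhibition vs vehicle controls.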
Assay [3] is described as follows: NCI Yeast Anticancer Drug Screen. Data for the sgs1 mgt1 strain (AID 161).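 Note: 0% = growth of cultures given vehicle only.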 Particulars: S. cerevisiae sgs1 mgt1 strain, at 50.0 µM, active compounds read high. In short, it runs like this:
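Genetically altered yeast, compound exposure, growth inhibition relative to vehicle.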

Assay [4] is described as follows: NCI Yeast Anticancer Drug Screen. Data for the cln2 rad14 strain (AID 165).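 Note: 0% = growth equal to vehicle treated cultures.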 Particulars: S. cerevisiae cln2 rad14 strain, at 50.0 µM, active compounds read high. In short, it runs like this: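 cln2 rad14 yeast strain; compound exposure; growth inhibition read vs vehicle controls.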
Assay [5] is described as follows: NCI Yeast Anticancer Drug Screen. Data for the bub3 strain (AID 167). Particulars: S. cerevisiae bub3 mutant strain, at 50.0 µM, active compounds read high. In short, it runs like this:
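Readout: yeast growth inhibition, expressed relative to vehicle-only wells. The test organism is a mutant strain from a panel with lesions in DNA repair or checkpoint genes.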

A short description of assay [6]: NCI Yeast Anticancer Drug Screen. Data for the mlh1 rad18 strain (AID 175). Particulars: S. cerevisiae mlh1 rad18 strain growth inhibition; at 50.0 µM; active compounds read high. Put shortly:
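Yeast w/ defined DNA-repair lesions; compound exposure; growth vs vehicle controls → % inhibition.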

As to `Cn1c2c(c3ccccc31)CCCC2`, the growth inhibition in assay [1] is 1.55%; in assay [2], -14.8%; in assay [3], 1.4%; in assay [4], -16.8%; in assay [5], 4.5%; in assay [6], 5.35%.
With `C=C(C)COC1CCCCO1` (stereo not drawn), the growth inhibition in assay [1] is -3.75%; in assay [2] it was -15.1%; in assay [3], -36.7%; in assay [4], 14.7%; in assay [5] it was -42.3%; in assay [6], -39.1%.
In the case of `Nc1nc2c(ncn2CC2CCOC2=O)c(=O)[nH]1` (stereo not drawn), the growth inhibition is -19.1% in assay [1]; -17.9% in assay [2]; -18.7% in assay [3]; 4.4% in assay [4]; -5.85% in assay [5]; -14.8% in assay [6].
As to `N#CC(CCc1ccccc1[N+](=O)[O-])(CCc1ccccc1[N+](=O)[O-])C(N)=O`, the growth inhibition was 19.3% in assay [1]; 5.55% in assay [2]; 24.4% in assay [3]; -18.4% in assay [4]; 16.6% in assay [5]; 39.1% in assay [6].
As to `C/C=C/C(=O)OCCC#N`, the growth inhibition was -27.1% in assay [1]; -2.3% in assay [2]; 3.7% in assay [3]; 14.7% in assay [4]; -17.1% in assay [5]; -8.85% in assay [6].
Turning to `CC1(C)OC[C@@H](O)[C@H](C#N)CO1`, the growth inhibition in assay [1] was 17.6%; in assay [2] it was 27.6%; in assay [3] it was 3.75%; in assay [4], 19.6%; in assay [5], -0.95%; in assay [6], -18.1%.
For the molecule `CCOC(=O)c1nc[nH]c1C(=O)OCC`, the growth inhibition was 17.5% in assay [1]; -7.25% in assay [2]; -6.1% in assay [3]; 11% in assay [4]; -1.35% in assay [5]; 12% in assay [6].
For `O=C(O)CC(CC(=O)O)c1ccc2c(c1)OCO2`, the growth inhibition is -32.6% in assay [1]; -20.9% in assay [2]; -3.7% in assay [3]; -1.2% in assay [4]; -35.8% in assay [5]; -13.1% in assay [6].
Turning to `COc1cccc[n+]1C`, the growth inhibition in assay [1] was 10.2%; in assay [2], 3.45%; in assay [3], -2.15%; in assay [4], 8.3%; in assay [5], 5.4%; in assay [6] it was 7.45%.
As to `N#Cc1c(N)ncn1C1OC(CO)C(O)C1O` (stereo not drawn), the growth inhibition is -17.6% in assay [1]; -7.6% in assay [2]; -20.9% in assay [3]; -16.3% in assay [4]; 0.15% in assay [5]; -13.3% in assay [6].
In the case of `COc1ccc2ccccc2c1NC(C)=O`, the growth inhibition in assay [1] is 0.2%; in assay [2], 5.95%; in assay [3] it was -0.7%; in assay [4], -21.8%; in assay [5], -1.6%; in assay [6], -10.5%.
Take `CC(C)(C)C1=NNC(c2ccccc2)C1` (stereo not drawn): the growth inhibition was 5.25% in assay [1]; -3.75% in assay [2]; -14.7% in assay [3]; 5.5% in assay [4]; -1.25% in assay [5]; 12.6% in assay [6].
Consider `C=CC1C(OC2OC(CO)C(O)C(O)C2O)OC=C(C(=O)OC)C1CC=O` (stereo not drawn), for which the growth inhibition in assay [1] is 32.9%; in assay [2], 11.9%; in assay [3] it was 4.15%; in assay [4], 13.4%; in assay [5] it was 18.3%; in assay [6] it was 32.7%.
Consider `CC(C)(C)c1cc2c(O)c(c1)Cc1cc(C(C)(C)C)cc(c1O)Cc1cc(C(C)(C)C)cc(c1O)Cc1cc(C(C)(C)C)cc(c1O)Cc1cc(C(C)(C)C)cc(c1O)Cc1cc(C(C)(C)C)cc(c1O)Cc1cc(C(C)(C)C)cc(c1O)Cc1cc(C(C)(C)C)cc(c1O)C2`, for which the growth inhibition in assay [1] is -12.8%; in assay [2], 9.65%; in assay [3], 7.3%; in assay [4], 5.6%; in assay [5], -14%; in assay [6], -15.1%.
Take `c1ccc(B2OC(c3ccccc3)=C(c3ccccc3)O2)cc1`: the growth inhibition in assay [1] is 1.45%; in assay [2], -0.25%; in assay [3], 17.9%; in assay [4], 11.8%; in assay [5], -0.45%; in assay [6], 13.3%.
Turning to `CC(=O)OC(C)c1cc2c(s1)C(=O)c1sccc1C2=O` (stereo not drawn), the growth inhibition was 88.6% (active) in assay [1]; 91% (active) in assay [2]; 88.8% (active) in assay [3]; 89% (active) in assay [4]; 89.3% (active) in assay [5]; 89.5% (active) in assay [6].
Consider `O=C(CI)NCC(O)CNC(=O)CI`, for which the growth inhibition in assay [1] is 16.9%; in assay [2], 13.9%; in assay [3] it was 18%; in assay [4] it was 27.6%; in assay [5], 9.2%; in assay [6], 36.5%.
For the molecule `Oc1c(CN2CCN(c3ccccc3)CC2)cc(Br)c2cccnc12`, the growth inhibition in assay [1] was 34%; in assay [2], 19.9%; in assay [3], 41.4%; in assay [4], -0.3%; in assay [5], 9.4%; in assay [6], 39.6%.
Take `C=C(C)C(=O)OCCN(CC)CC`: the growth inhibition in assay [1] was 33.9%; in assay [2], -4.15%; in assay [3], 17.7%; in assay [4] it was 23.6%; in assay [5], 11.4%; in assay [6], 23.5%.
On to `COC1/C=C/OC2(C)Oc3c(C)c(OC(C)=O)c4c(c3C2=O)C(=O)C=C(NC(=O)/C(C)=C\C=C\C(C)C(OC(C)=O)C(C)C(O)C(C)C(OC(C)=O)C1C)C4=O` (stereo not drawn), for which the growth inhibition in assay [1] is 13.6%; in assay [2], 20.7%; in assay [3], 26.1%; in assay [4], 21.6%; in assay [5], 9.45%; in assay [6], 42.9%.
As to `O=C1CCC2(c3ccccc3)Nc3ncccc3N12` (stereo not drawn), the growth inhibition is 33% in assay [1]; 2.8% in assay [2]; 6.6% in assay [3]; 3.85% in assay [4]; 23% in assay [5]; 27.8% in assay [6].
With `Cl[Si]1(Cl)Oc2ccccc2O[Si](Cl)(Cl)Oc2ccccc2O1`, the growth inhibition in assay [1] is 16.2%; in assay [2] it was 10.6%; in assay [3], 8.35%; in assay [4] it was 28.6%; in assay [5], 3.7%; in assay [6] it was 10.2%.
Consider `N#Cc1ccc(Br)cc1`, for which the growth inhibition in assay [1] was 7.95%; in assay [2], -3.45%; in assay [3], 16.6%; in assay [4], -19.9%; in assay [5], -6.2%; in assay [6], 18.1%.
Consider `COc1ccc(C2CCCCCC2OS(=O)(=O)c2ccc(C)cc2)c(OC)c1OC` (stereo not drawn), for which the growth inhibition is 1.75% in assay [1]; -4.55% in assay [2]; -7.15% in assay [3]; -14.8% in assay [4]; 8.45% in assay [5]; -9% in assay [6].
Consider `Cc1cnn(-c2ccccc2)[n+]1[O-]`, for which the growth inhibition in assay [1] was 0.65%; in assay [2] it was 11.5%; in assay [3] it was 9.5%; in assay [4] it was -28.8%; in assay [5], 9.6%; in assay [6], 6.4%.
On to `COc1ccc(C(O)Cc2cc(=O)cc(-c3ccccc3)[nH]2)cc1` (stereo not drawn), for which the growth inhibition is 2.2% in assay [1]; -4.95% in assay [2]; 2.2% in assay [3]; -40.3% in assay [4]; 9.85% in assay [5]; -1.4% in assay [6].
With `O=C(NCc1ccccc1)NCN1CCOCC1`, the growth inhibition was 20.7% in assay [1]; -0.85% in assay [2]; 5.15% in assay [3]; 0.45% in assay [4]; 5.65% in assay [5]; -11.3% in assay [6].
Regarding `Cc1ccccc1OCC1COCN(C(C)(C)C)CO1` (stereo not drawn), the growth inhibition in assay [1] was -13.5%; in assay [2] it was -2.2%; in assay [3], 4.95%; in assay [4] it was 7.8%; in assay [5] it was -20.9%; in assay [6] it was 19.6%.
With `O=C(O)/C=C\C(=O)Nc1ccccn1`, the growth inhibition is -30.6% in assay [1]; -43.8% in assay [2]; -52.7% in assay [3]; -2.65% in assay [4]; -44.9% in assay [5]; -21.4% in assay [6].
Regarding `CCCNC(=O)C1C(=O)C(=O)N(CCC)C1=O` (stereo not drawn), the growth inhibition in assay [1] is 7.8%; in assay [2], 4.45%; in assay [3] it was 4.1%; in assay [4], -4.5%; in assay [5], -3.9%; in assay [6], 4.05%.
For the molecule `O=[N+]([O-])c1ccc2c(Cl)[nH]nc2c1`, the growth inhibition in assay [1] is 35.1%; in assay [2], 27.6%; in assay [3], 29.8%; in assay [4], 30.8%; in assay [5], 39%; in assay [6] it was 23.9%.
For the molecule `CS(=O)(=O)NCC1OC(n2cnc3c(N)ncnc32)C(O)C1O` (stereo not drawn), the growth inhibition is 12.2% in assay [1]; -9.3% in assay [2]; 19% in assay [3]; -5.95% in assay [4]; 30.5% in assay [5]; 1.8% in assay [6].
In the case of `CC12CCC(=O)C3C1CCCC32`, the growth inhibition in assay [1] is -0.45%; in assay [2] it was -6.2%; in assay [3] it was -13.9%; in assay [4] it was 1.2%; in assay [5], -2.15%; in assay [6], -21.6%.
For `CCN(CC)CCN(CCN(CC)CC)c1ccc2ccccc2c1`, the growth inhibition was 18.9% in assay [1]; -12.8% in assay [2]; 7.3% in assay [3]; 5.05% in assay [4]; 16.2% in assay [5]; 32.5% in assay [6].
Regarding `O=C(NCC(=O)N1CCCC1C(=O)OC(=O)C1CCCN1C(=O)CNC(=O)OCc1ccccc1)OCc1ccccc1` (stereo not drawn), the growth inhibition is 44.3% in assay [1]; 1.2% in assay [2]; 4.35% in assay [3]; 16.2% in assay [4]; 18.2% in assay [5]; -28.1% in assay [6].
Turning to `Cn1c(=O)c2c(n(C)c1=O)[n+]([O-])c([N+]1([O-])CCOCC1)n2C`, the growth inhibition was -3.85% in assay [1]; -6.3% in assay [2]; -0.6% in assay [3]; -24.9% in assay [4]; -4.15% in assay [5]; 3.2% in assay [6].
With `Cc1n(Cc2ccccc2)nc2sc(N)n[n+]12`, the growth inhibition in assay [1] is -32%; in assay [2], -9.45%; in assay [3], -56.3%; in assay [4], -0.55%; in assay [5], -4.65%; in assay [6], -6.95%.
As for `Oc1c(Cl)cc(Cl)cc1C1Nc2ccccc2-n2cccc21` (stereo not drawn), the growth inhibition in assay [1] is -5.2%; in assay [2], -11.8%; in assay [3], 0.4%; in assay [4] it was 8.95%; in assay [5], 9.25%; in assay [6], 8.2%.
